NIH3T3 tox = NIH 3T3 cell cytotoxicity; 4.3% of 94,000 active; Potency, µM (highest dose often 96.7 µM), for the others: at the top dose activity change, negative = cytotoxicity, actives largely listed as inhibitors; NIH 3T3 viability, CellTiter-Glo ATP luminescence, 48-72 h; also: nearly all actives have a fitted effect of over 55% in size
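Luminescent ATP readout (CellTiter-Glo, 10 min RT) after 48 or 72 hr compound exposure of NIH 3T3 cells seeded at 400 cells/well in 1536-well format; quantitative HTS.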
FLuc inh = blocks purified firefly luciferase enzyme activity; P08659; purified P. pyralis luciferase, luminescence, biochemical; 2.5% of 76,000 active; Potency, µM (highest dose often 115 µM), hits mostly inhibitors; also: nearly all actives have a fitted effect of over 65% in size
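Biochemical qHTS: compound (6-point titration) added to 10uM D-luciferin plus 10uM ATP in Tris acetate pH 7.5 buffer with Mg, Tween-20 and BSA, then purified enzyme at 10nM; light output imaged.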
GPT2 inhibitor = inhibitors of human GPT2 alanine aminotransferase. AID 1671188. Potency, µM (doses to about 57.7 µM), for inactives: top-dose activity change, negative = inhibition, most hits filed as inhibitors. 0.25% of 100,000 active. Q8TD30. Recombinant GPT2, coupled pyruvate oxidase/HRP Amplex Red fluorescence; also: nearly all actives have a fitted effect of over 60% in size
Target sequence (Q8TD30 whole entry, looked up): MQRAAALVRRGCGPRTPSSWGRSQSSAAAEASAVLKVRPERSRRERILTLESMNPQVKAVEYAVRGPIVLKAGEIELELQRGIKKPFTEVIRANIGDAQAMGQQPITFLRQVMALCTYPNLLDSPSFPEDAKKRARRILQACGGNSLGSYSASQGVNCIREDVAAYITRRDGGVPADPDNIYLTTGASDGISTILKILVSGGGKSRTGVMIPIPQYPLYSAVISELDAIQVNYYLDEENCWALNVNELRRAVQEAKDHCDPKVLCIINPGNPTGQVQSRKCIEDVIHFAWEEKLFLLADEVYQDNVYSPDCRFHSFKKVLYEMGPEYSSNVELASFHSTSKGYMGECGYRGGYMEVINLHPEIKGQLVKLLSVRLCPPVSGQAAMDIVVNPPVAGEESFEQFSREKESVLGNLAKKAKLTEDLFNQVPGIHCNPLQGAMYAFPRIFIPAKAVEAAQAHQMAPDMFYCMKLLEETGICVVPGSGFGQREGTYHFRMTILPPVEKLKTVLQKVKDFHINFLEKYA
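Fluorescence read-out: pyruvate from GPT2 turnover coupled to pyruvate oxidase, HRP and Amplex Red (0.2mM ThPP, 0.2U/mL PO and HRP, 50uM Amplex final). Substrates 250uM a-KG, 2mM L-alanine; enzyme 10ng/uL; 30 min RT.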
hNpr1 antagonist = human Npr1 receptor antagonism; Potency, µM (series often up to 46.3 µM), without a hit: at the top dose activity change, negative = inhibition, usual class: inhibitors; HEK293 hNpr1 GloSensor cGMP, ANP-stimulated luminescence; 1.6% of 76,000 active; calls by dose curve; also: nearly all actives have a fitted effect of over 60% in size
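HEK293 cells stably expressing human Npr1 and cGMP GloSensor pGS-40F, loaded 2 h with 2% GloSensor reagent, given compound 30 min at room temperature. Luminescence read before and 20 min after 0.1 nM hNppA.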
HEK cytotox = HEK 293 cell cytotoxicity. HEK 293 viability, ATP luminescence (CellTiter-Glo), 48-72 h. Potency, µM (titrated, usually from 115 µM), inactives show at the top dose activity change, negative = cytotoxicity, actives largely listed as inhibitors. 6.6% of 94,000 active. AID 1345083; also: nearly all actives have a fitted effect of over 60% in size
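ATP-coupled CellTiter-Glo luminescence served as viability read-out, recorded 10 min after reagent addition at room temperature. HEK 293 cells, 250 cells/well, had been incubated with pintool-transferred compound for 48 or 72 hr at 37 degree Celsius.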
An asterisk follows results filed as active; i = inactive; ? = inconclusive; . = no result shown; ! = not active in a repeat; [ ] = remark or other dose. Shown are actives, neighbours in structure and some others; about 10% of the full set was active somewhere. Unless noted, calls follow the shape of the dose curve; as a rule, active = well fitted curve in the direction sought with a large enough effect; inconclusive = small, poorly fitted or top-dose-only effect, or another doubt; inactive = no such curve, though single readings can be large; an effect the other way counts as inactive or inconclusive. % is scaled to controls: 0 for no effect and ±100 for the full control effect; potency is read from the fitted curve at half-maximal effect.

SMILES	NIH3T3 tox	FLuc inh	GPT2 inhibitor	hNpr1 antagonist	HEK cytotox
COc1ccc2nc(C[C@@H]3C[C@@H](C(C)C)[C@H](CNC(=O)C4CCCCC4)C=C3C)[nH]c2c1	56µM*	i	2%[88.5 µM]	-29%[70.6 µM]	50µM*
O=C(NCC1CC1)c1cccc(OC2CN(Cc3ccc(F)cc3F)C2)c1	?	i	i	-15%	?
OC[C@@H]1CN(Cc2ccccc2)C[C@H]1c1nc(-c2ccncc2)no1	?	?	3%	?	?
O=C(NCCc1ccccc1)C1CCCN(Cc2cccc(-c3ccc(F)cc3F)c2)C1 (stereo not given)	?	.	i	.	40µM*
COC1C(=O)N(c2cccc(F)c2)C12CCN(C(=O)CCc1c[nH]c3ccccc13)CC2 (stereo not given)	-20%	i	5%	-13%	?
O=c1cc(N2CCOCC2)oc2c(-c3ccncc3)nccc12	22µM*	i	i	0%[70.6 µM]	?
Cc1ccc(C(=O)NC2CCN(c3ccc4nnc(C5CC5)n4n3)C2)cc1 (stereo not given)	3%	.	.	.	i
CN(C)CCNC(=O)C1(C)CN(Cc2ccccc2)Cc2ccc(Nc3ccccc3)nc21 (stereo not given)	16µM*	i	-4%	1%	28µM*
CC(c1ccc(F)cc1)N1Cc2cc(NC(=O)c3cccs3)ccc2OCC1=O (stereo not given)	?	i	i	?	22µM*
COCC(=O)NC1CCC12CCN(C(=O)c1ccc(C)nc1)CC2 (stereo not given)	-8%	i	-17%	-1%	-16%
O=C1N(CC2CC2)CCOC12CCN(Cc1ccc(F)c(Cl)c1)CC2	-29%[138 µM]	i	2%[88.5 µM]	-13%[70.6 µM]	?
COc1cncc(Nc2cnc3ccc(-c4ccccc4)nn23)c1	?	i	?	-14%[70.6 µM]	-26%[172 µM]
CC(C)c1nccn1CCCNC(=O)c1ccc(N2CCCCCC2)nc1	?	i	0%	-11%	79µM*
CNC(=O)CCn1ncc2cc(OCc3ccccc3-c3ccc(F)cc3)ccc21	?	?	4%[88.5 µM]	-10%[70.6 µM]	71µM*
CCN1CCCC12Cc1ccccc1CN([S+](C)(=O)[O-])C2 (stereo not given)	-9%	.	i	.	-25%
COc1cccc(C(=O)N2CCN(c3cc(-c4ccccc4)[nH]n3)CC2)c1OC	?	i	i	2%	?
NC(=O)[C@H](CC1CCCCC1)NC(=O)[C@@H]1CN(S(=O)(=O)c2ccccc2)CCN1C(=O)c1cccs1	25µM*	i	-19%	-6%	-4%
COc1ccc(C(=O)N2CCC3(CC2)OC(=O)N(Cc2ccccc2F)C3(C)c2ccccc2)cn1 (stereo not given)	?	i	i	-4%	?
Cc1ccc(C(=O)N2CCC3(CC2)N(c2ccccc2)C(=O)CS3(=O)=O)c(C)c1	-8%	i	-4%	0%	-8%
COc1ccccc1C(=O)NC1CCN(C(=O)c2cc3c(=O)[nH]c(C)cn3n2)CC1	-2%	i	-3%	1%	13%
O=C(CCc1nc2ccccc2s1)NCCc1noc(-c2ccncc2)n1	-15%	i	-1%	0%	-4%
COc1cncc(Nc2cnc3ccc(-c4ccccc4OC)nn23)c1	?	i	?	?	?
Cc1ccc2nc(NC(=O)CSc3nc4c(c(=O)n3-c3ccccc3)SCC4)sc2c1	.	.	2%	.	.
COc1ccc(-c2cn3cc(C(=O)N4CCCC4)nc3c(=O)n2CC2CC2)c(F)c1	32µM*	i	?	-25%	32µM*
c1coc(-c2nc3ccncc3[nH]2)c1	?	?	32µM*!	10%[70.6 µM]	?
COc1ccc(N2CCN(c3nc(C(=O)NC4CC4)cs3)CC2)cc1	28µM*	i	?	?	32µM*
O=C1N(c2ccccc2)c2ccccc2C12CCN(Cc1ccc(C(F)(F)F)cc1)C2 (stereo not given)	?	.	i	.	50µM*
O=C(C[C@@H]1CCNC[C@@H]1Cc1cc(CSc2ccccc2)on1)Nc1ccccc1	71µM*	i	i	-15%[70.6 µM]	45µM*
CC(C)=CCC1(CO)CCCN(Cc2[nH]c3ccc(F)cc3c2C)C1 (stereo not given)	22µM*	i	-8%	-20%	20µM*

Bioassay records (PubChem)
